3CLpro inhibitor: SARS-CoV 3CLpro protease inhibition | inhibition, % at 6 µM | P0C6X7 | hit rate 0.14% among 290,000 | AID 1706 | recombinant SARS-CoV 3CLpro, quenched FRET peptide cleavage; in the data active = inhibition above about 12%
Bead autofluor: flagged as autofluorescent in microsphere protease counterscreen; fluorescence intensity (no concentration beside the values); compound autofluorescence counterscreen, microsphere flow cytometry; hits give high values; hit rate 3.1% among 360,000; in the data active = fluorescence intensity above about 16000; inconclusive = no clear call, values can overlap the other calls
BoNT-F LC inh: blocks Botulinum neurotoxin F light chain protease; Multiplex microsphere protease cleavage assay, flow cytometry; inhibition, % at 10 µM; hit rate 0.22% among 360,000; AID 588497; in the data active = inhibition above about 35%, passing the limit was not always enough; inconclusive = no clear call, values can overlap the other calls; note: plate controls were buffer without enzyme for full effect and enzyme alone for no effect
Anthrax LF inh2: inhibitors of Bacillus anthracis lethal factor protease; P15917; hit rate 0.12% among 360,000; AID 588501; inhibition, % at 10 µM; multiplex microsphere protease cleavage assay, LF; note: plate controls were buffer without enzyme for full effect and enzyme alone for no effect
Target sequence (P15917 whole entry, looked up): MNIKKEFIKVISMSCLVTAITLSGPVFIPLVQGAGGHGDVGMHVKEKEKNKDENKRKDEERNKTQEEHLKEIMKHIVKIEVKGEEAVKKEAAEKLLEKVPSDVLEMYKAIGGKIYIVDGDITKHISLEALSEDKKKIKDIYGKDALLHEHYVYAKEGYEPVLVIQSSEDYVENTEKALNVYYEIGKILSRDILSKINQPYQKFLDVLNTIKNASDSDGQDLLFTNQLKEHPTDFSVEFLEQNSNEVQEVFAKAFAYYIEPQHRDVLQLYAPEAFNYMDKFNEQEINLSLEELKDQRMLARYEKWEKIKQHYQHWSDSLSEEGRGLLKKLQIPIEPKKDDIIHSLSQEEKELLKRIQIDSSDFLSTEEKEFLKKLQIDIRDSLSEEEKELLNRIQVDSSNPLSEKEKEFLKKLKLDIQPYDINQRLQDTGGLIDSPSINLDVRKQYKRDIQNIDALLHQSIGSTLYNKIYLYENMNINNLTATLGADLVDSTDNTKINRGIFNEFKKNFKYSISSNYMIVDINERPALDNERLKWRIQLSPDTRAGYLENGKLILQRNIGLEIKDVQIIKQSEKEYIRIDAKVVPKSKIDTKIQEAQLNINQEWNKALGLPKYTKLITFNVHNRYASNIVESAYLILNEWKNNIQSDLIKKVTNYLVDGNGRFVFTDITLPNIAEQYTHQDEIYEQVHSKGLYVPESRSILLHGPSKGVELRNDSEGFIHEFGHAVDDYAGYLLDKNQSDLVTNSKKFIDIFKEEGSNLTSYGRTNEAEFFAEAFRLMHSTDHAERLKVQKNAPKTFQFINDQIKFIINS
BoNT-A LC inh2: BoNT A light chain protease inhibition; multiplex microsphere protease substrate cleavage, flow cytometry; hit rate 0.17% among 360,000; inhibition, % at 10 µM; note: plate controls were buffer without enzyme for full effect and enzyme alone for no effect
CCHFV vOTU inh: CCHFV vOTU protease inhibition. inhibition, % at 11.5 µM. hit rate 0.55% among 370,000. Pep-AMC fluorescence; in the data active = inhibition above about 30%; note: 0% = vehicle wells with enzyme and 100% = no enzyme wells
* hit, by the source's call; ? = inconclusive; . = not tested or not shown; ! = not confirmed by another sample. Most compounds without a hit are left out; they make up all but 3.9% or so of the library. Cut-off read from the data, not from the text of the source, unless noted: active = inhibition above about 30%; inconclusive = no clear call, values can overlap the other calls; inactive = below that.

SMILES	3CLpro inhibitor	Bead autofluor	BoNT-F LC inh	Anthrax LF inh2	BoNT-A LC inh2	CCHFV vOTU inh
CC(C)CC(=O)c1c[nH]c(C(=O)NCCCn2ccnc2)c1	2	19657*	2	-2	1	-1
CC1CCN(c2ccc(/C=N/n3nnnc3N)cc2[N+](=O)[O-])CC1	2	6960	2	-5	-1	8
COc1ccc(/C(O)=C2/C(=O)C(=O)N(CCCN(C)C)C2c2cccc(Cl)c2)cc1OC (stereo unspecified)	5	2534	-7	0	-1	34*
CC1CN/C(=C\C(=O)c2ccc(Cl)cc2)C(=O)N1 (stereo unspecified)	2	24766*	-9	-5	?	5
Cc1ccc(S(=O)(=O)N2CCN(C(=O)N3CCOCC3)C2c2ccc(N(C)C)cc2)cc1 (stereo unspecified)	1	21067*	6	-2	?	0
COC(=O)C1=C(C)N(C)C(=NCc2ccccc2)NC1c1cccc(Cl)c1 (stereo unspecified)	.	.	.	.	.	-6
Cc1ccc(CN2CCCCC(NC(=O)c3ccc(Br)cc3)C2=O)cc1 (stereo unspecified)	.	.	.	.	.	17
CC(=O)[C@@H]1[C@@H]2C(=O)N(C3CCCCC3)C(=O)[C@@H]2C2c3ccccc3C=CN21 (stereo partly specified)	4	.	.	.	.	.
CCOC(=O)c1c(CN2CCOCC2)n(C)c2cc(Br)c(O)c(CN(C)C)c12	-1	21896*!	-3	-1	?	1
CCC(C)(C)NC(=O)CN(Cc1cccs1)C(=O)CNS(=O)(=O)c1ccc(C)cc1	2	16739*	-2	-3	-1	4
Cc1cccc(-c2nnc3sc(-c4ccccc4C)nn23)c1	-5	16434*	-4	-4	-1	-6
COc1ccc(S[C@]2(C(=O)N3CCN(c4ncccn4)CC3)CC(=O)N[C@@H]2c2ccc(OC)cc2)cc1	.	.	.	.	.	2
O=C(CCn1nnc2ccccc2c1=O)NCC1CCC(C(=O)O)CC1 (stereo unspecified)	1	24413*	-1	-3	-3	6
COCCCNC(=O)C[C@H]1C[C@@]2(C(=O)OC)C(=C[C@H](COCc3ccccc3)O[C@@H]2C)N(Cc2ccc(Cl)cc2Cl)C1=O	.	.	.	.	.	4
O=C(NCc1ccc(Cl)cc1)c1cc(-c2cccs2)on1	0	16902*	6	-8	7	0
Cc1cccc(C)c1NC(=O)[C@@H]1CC(=O)O[C@@H]1c1ccccc1	.	.	.	.	.	-8
Cc1ccccc1NC(=S)NC(NC(=O)COc1ccccc1)C(Cl)(Cl)Cl (stereo unspecified)	8	4553	-8	-2	-2	-9
CC1CCN(S(=O)(=O)c2ccc(NC(=O)CSc3nnnn3C)cc2)CC1	-4	23542*	-1	2	-1	-7
O=C(Nc1ccccc1)c1ccc(OC(=O)c2cc3ccccc3o2)cc1	5	21900*	4	2	2	-17
COC(=O)[C@]12C[C@H](CC(=O)NCc3cccs3)C(=O)N(CCc3ccc(OC)c(OC)c3)C1=C[C@H](C1CCCC1)O[C@@H]2C	.	.	.	.	.	11
COc1cc(OC)c(OC)cc1CNC(C)C(O)c1ccccc1 (stereo unspecified)	4	17763*	-3	-1	-3	-4
CCNC(=S)N/N=C/c1ccc(OCCOc2ccccc2C)cc1	-6	23540*	-1	4	1	-11
C=CCN1C(=O)c2n[nH]c(C(C)C)c2C1c1ccc2c(c1)OCO2 (stereo unspecified)	.	.	.	.	.	-7
Cc1ccc(CSc2nnc(-c3cccnc3)n2N)cc1	-2	23095*	-4	0	-1	-10
CC(=O)N1CCc2[nH]c3ccccc3c2C1	-3	17082*	-5	-3	-2	6
SMILES	3CLpro inhibitor	Bead autofluor	BoNT-F LC inh	Anthrax LF inh2	BoNT-A LC inh2	CCHFV vOTU inh
O=C(O)c1ccc(S(=O)(=O)N2CCC(c3nc(-c4ccccc4Cl)no3)CC2)cc1	2	23179*	-1	-2	?	-5
CC(C)(C)N1Cc2nnn(Cc3ccccc3)c2-c2ccccc2S1(=O)=O	.	.	.	.	.	4
Cc1cc(C)c(NC(=O)CSc2nnc(Cc3cccn3C)n2-c2ccc(F)cc2)c(C)c1	2	25100*	-7	-2	-3	26
CC1CN(c2nc3ccccc3nc2SCC(=O)N2CCN(S(=O)(=O)c3ccc(F)cc3)CC2)CC(C)O1 (stereo unspecified)	.	.	.	.	.	-1
CCN(CC)c1cc(C(F)(F)F)nc(-c2ccccn2)n1	-1	8722	12	7	2	-8
Cc1cc2c(nc1C)CCCN2S(=O)(=O)c1cccs1	.	.	.	.	.	-14
O=S(=O)(c1ccccc1)N1CCCc2nc(-c3ccc(F)cc3)ccc21	.	.	.	.	.	-1
COP(=O)(O)C(Cc1ccccc1)NC(=O)OCc1ccccc1 (stereo unspecified)	.	.	.	.	.	-1
CC12CCC(C(=O)Nc3ccccc3)(C/C1=N\O)C2(C)C (stereo unspecified)	3	16758*	-1	-1	-1	-4
Cc1cccc(N=Nc2c(N)n[nH]c2-c2ccc(Cl)cc2)c1	7	20404*	-2	-6	1	16
Cc1ccnc(N2CCC(C(=O)NCc3ccc4c(c3)OCO4)CC2)n1	-1	20911*	4	0	?	5
CC(NC(=O)C1CCCN(C(=O)N(C)C)C1)c1ccccc1 (stereo unspecified)	4	20508*	-2	-2	0	-1
O=C(CN1C(=O)CCSc2ccccc21)Nc1ccc2c(c1)OCCO2	1	16584*	-7	-7	-1	7
CCCc1[nH]n(-c2nc3ccccc3s2)c(=O)c1C=NCC1CCCO1 (stereo unspecified)	-3	19952*	6	-6	5	0
CN1c2ccc(C#CC3CC3)cc2[C@@H]2[C@@H](CCN2C(=O)C2CCOCC2)[C@H]1CO	.	.	.	.	.	-2
Cc1ccn(-c2ccc([N+](=O)[O-])cc2)n1	4	20585*	-1	-2	0	1
COc1ccc(CSc2nnc(SCC(=O)Nc3ccccc3-c3ccccc3)s2)cc1	.	.	.	.	.	4
Cc1ccc(/C=N/NC(=O)C2CC(=O)N(c3ccccc3)C2)s1 (stereo unspecified)	0	2782	30	1	2	-13
Cc1ccc(CSc2nnc(-c3ccco3)n2N)cc1	0	23093*	1	-2	0	-3
CCC(C(=O)Nc1cccc(C(F)(F)F)c1)c1ccccc1 (stereo unspecified)	13*	3001	-3	-4	0	4
CCc1ccc(NC(=O)c2cc(-c3ccco3)on2)cc1	5	24283*	-3	-1	-2	-20
CCn1ncc(C(=O)Nc2cc(C)on2)c1C	7	21849*	-1	-6	1	-5
CCN(CC)C(=O)CC[C@H]1CC[C@]2(CCCN(Cc3cccnc3)C2)O1	.	.	.	.	.	-1
COc1ccccc1N1CCN(C(=O)c2ccc(CS(=O)(=O)c3ccccc3OC)o2)CC1	-1	16680*	-4	-1	-1	-5
Cc1ccc(NC(=O)C2C(C(=O)O)C3C=CC2C32CC2)cc1 (stereo unspecified)	-3	19275*	1	-9	0	22
O=C(C1CCCO1)N1CCN(C2=Nc3ccccc3Sc3ccccc32)CC1 (stereo unspecified)	.	.	.	.	.	13
